Several values for one entry are separate records, joined by “and”; a condition that tells them apart may be missing. Equal values may be shown once. Results filed as inconclusive are left out. Some compounds were tested as several samples or in several runs, with calls that do not always agree. Activity calls are given as the source filed them. Rule for the calls, unless noted: active = hit-call score of the fitted dose curve at least 0.9, where 1 is the maximum; inconclusive = response in the unintended direction; inactive = score below 0.9.
Assays:
[1] = target: human Norepinephrine Transporter (NET), SLC6A2 (gene 6530) (UniProt P23975); experiment: NVS_TR_hNET: NovaScreen (NVS) Transporter Assay for human Norepinephrine Transporter (NET) (AID 2283377);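 note: cell-free membrane protein extracted from CHO cells expressing human NET; displacement of radioligand from human NET seen as loss of scintillation signal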
Sequence of human Norepinephrine Transporter (NET), SLC6A2 (gene 6530) (P23975 whole entry, looked up): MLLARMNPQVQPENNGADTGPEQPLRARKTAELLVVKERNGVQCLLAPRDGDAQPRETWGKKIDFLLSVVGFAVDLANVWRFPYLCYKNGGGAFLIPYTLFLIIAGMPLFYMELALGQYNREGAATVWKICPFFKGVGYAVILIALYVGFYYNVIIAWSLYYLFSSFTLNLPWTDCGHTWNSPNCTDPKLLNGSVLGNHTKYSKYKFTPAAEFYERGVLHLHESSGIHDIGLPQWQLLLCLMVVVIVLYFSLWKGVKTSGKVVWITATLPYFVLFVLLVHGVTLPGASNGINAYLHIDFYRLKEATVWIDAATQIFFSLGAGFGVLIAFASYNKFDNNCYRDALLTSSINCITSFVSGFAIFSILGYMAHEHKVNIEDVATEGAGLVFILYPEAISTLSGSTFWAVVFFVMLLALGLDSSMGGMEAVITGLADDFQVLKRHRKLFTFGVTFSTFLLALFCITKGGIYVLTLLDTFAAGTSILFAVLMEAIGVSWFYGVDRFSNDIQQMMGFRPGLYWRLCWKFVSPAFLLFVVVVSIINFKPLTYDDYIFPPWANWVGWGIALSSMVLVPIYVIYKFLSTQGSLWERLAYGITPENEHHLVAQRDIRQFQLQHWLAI
How it was run: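 Single-concentration duplicate screen at 25 uM, then concentration-response for actives; displacement of specific radioligand from human NET in CHO membrane extracts, filter-based scintillation detection at 1 h relative to DMSO.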

[2] = target: Agonist Androgen Response Element (ARE), AR (gene 367) (UniProt P10275); experiment: OT_AR_ARELUC_AG_1440: Odyssey Thera (OT) 24-hour CHO-K1 Luciferase Assay for Agonist Androgen Response Element (ARE) (AID 2283379)
Sequence of Agonist Androgen Response Element (ARE), AR (gene 367) (P10275 whole entry, looked up): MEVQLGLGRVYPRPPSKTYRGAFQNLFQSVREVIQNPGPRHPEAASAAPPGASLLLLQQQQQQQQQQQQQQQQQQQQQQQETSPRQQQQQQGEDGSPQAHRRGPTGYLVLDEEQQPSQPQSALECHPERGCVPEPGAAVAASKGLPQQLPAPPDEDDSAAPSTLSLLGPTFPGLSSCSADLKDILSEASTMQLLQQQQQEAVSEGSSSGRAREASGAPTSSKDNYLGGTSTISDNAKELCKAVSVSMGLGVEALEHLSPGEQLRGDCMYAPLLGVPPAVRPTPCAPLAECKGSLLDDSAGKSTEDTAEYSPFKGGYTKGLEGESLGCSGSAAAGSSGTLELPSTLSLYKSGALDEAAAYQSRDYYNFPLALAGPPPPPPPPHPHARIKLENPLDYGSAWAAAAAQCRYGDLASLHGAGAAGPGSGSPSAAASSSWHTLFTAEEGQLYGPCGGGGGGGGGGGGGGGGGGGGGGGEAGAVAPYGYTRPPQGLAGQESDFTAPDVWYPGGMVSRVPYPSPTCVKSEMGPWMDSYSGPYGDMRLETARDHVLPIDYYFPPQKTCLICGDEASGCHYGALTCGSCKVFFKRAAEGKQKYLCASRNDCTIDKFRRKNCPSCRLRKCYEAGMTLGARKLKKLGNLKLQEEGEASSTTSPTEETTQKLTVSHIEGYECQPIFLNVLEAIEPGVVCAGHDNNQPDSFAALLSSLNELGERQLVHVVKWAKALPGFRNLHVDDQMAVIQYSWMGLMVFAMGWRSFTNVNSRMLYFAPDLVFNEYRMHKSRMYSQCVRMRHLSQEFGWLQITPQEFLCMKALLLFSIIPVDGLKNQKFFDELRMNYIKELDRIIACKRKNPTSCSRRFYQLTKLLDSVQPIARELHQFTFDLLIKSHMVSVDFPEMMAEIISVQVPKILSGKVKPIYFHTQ
How it was run: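 Readout: luciferase bioluminescence from CHO-K1 ARE-luc cells, measured 24 h post-dosing; agonism = increased mean luminescence vs DMSO controls, fitted in positive direction.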

[3] = target: Estrogen receptor beta (Homo sapiens) (UniProt Q92731); experiment: OT_ER_ERbERb_1440: Odyssey Thera (OT) 24-hour HEK293T Protein-Complementation Assay for Estrogen Receptor-beta/-beta Homodimer (AID 2283380);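 note: fluorescence gain from ER beta LBD homodimer complementation read by laser scanning cytometry; scored as signal increase over DMSO baseline for both agonists and antagonists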
Sequence of Estrogen receptor beta (Homo sapiens) (Q92731 whole entry, looked up, the tested form may be a part): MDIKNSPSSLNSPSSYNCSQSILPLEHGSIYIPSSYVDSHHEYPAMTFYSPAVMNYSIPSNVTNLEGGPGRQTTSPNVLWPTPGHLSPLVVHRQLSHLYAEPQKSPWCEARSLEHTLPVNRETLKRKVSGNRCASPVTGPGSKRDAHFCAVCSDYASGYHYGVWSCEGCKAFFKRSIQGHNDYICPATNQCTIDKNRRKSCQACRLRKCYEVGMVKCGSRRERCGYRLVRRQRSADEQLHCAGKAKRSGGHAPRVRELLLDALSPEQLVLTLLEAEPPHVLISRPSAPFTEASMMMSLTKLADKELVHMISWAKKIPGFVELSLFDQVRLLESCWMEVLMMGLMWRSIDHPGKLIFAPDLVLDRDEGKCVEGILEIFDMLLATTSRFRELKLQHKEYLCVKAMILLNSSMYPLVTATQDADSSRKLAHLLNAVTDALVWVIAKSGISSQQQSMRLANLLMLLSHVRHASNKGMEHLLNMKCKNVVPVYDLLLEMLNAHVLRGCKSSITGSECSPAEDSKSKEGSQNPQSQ
How it was run: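 Fluorescence increase, nuclear for agonists or whole-cell for antagonists, relative to DMSO vehicle, quantified by laser scanning cytometer after fixation and Draq5 staining. Readout from 24 h treatment of HEK293T cells carrying complementation-paired ER beta LBD (aa 310-547).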

[4] = target: Estrogen receptor (Homo sapiens) (UniProt P03372); experiment: OT_ERa_GFPERaERE_0480: Odyssey Thera (OT) 8-hour HeLa Transcription Induction Assay for Estrogen Receptor (AID 2283381; active = hit-call score of the fitted dose curve at least 0.9, where 1 is the maximum; inactive = score below 0.9)
Sequence of Estrogen receptor (Homo sapiens) (P03372 whole entry, looked up): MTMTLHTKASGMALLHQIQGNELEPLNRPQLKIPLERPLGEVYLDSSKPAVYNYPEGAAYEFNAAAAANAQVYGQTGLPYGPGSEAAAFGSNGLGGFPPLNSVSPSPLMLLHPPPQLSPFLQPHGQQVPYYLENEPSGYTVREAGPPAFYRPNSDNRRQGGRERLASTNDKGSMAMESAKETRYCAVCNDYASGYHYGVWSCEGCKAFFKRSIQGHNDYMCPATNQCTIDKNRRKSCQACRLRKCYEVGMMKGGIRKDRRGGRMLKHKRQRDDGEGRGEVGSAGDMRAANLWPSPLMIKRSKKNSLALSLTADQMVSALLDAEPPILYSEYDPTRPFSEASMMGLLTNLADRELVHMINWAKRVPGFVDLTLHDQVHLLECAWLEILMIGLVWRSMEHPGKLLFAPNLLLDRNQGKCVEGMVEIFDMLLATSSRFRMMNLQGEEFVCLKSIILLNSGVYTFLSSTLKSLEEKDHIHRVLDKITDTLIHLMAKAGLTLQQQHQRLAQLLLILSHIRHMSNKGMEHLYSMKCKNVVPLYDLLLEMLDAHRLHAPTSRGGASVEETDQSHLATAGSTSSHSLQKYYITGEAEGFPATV
How it was run: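 Fluorescence microscopy with high-content image analysis measures ERE-driven GFP induction in HeLa cells at 8 h post-dose. Increases fitted against DMSO baseline.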

[5] = target: Estrogen receptor (Homo sapiens) (UniProt P03372); experiment: OT_ERa_GFPERaERE_0120: Odyssey Thera (OT) 2-hour HeLa Transcription Induction Assay for Estrogen Receptor (AID 2283382)
How it was run: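 Fluorescence-microscopy images of the GFP-ERα/ERE reporter, scored by high-content image algorithms, give the readout. HeLa exposure lasted 2 h, and only signal increase over DMSO was fitted.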

[6] = target: Bile acid receptor (Homo sapiens) (UniProt Q96RI1); experiment: OT_FXR_FXRSRC1_0480: Odyssey Thera (OT) 8-hour HEK293T Protein-Complementation Assay for Farnesoid X receptor/SRC-1 Co-activator (AID 2283383)
Sequence of Bile acid receptor (Homo sapiens) (Q96RI1 whole entry, looked up, the tested form may be a part): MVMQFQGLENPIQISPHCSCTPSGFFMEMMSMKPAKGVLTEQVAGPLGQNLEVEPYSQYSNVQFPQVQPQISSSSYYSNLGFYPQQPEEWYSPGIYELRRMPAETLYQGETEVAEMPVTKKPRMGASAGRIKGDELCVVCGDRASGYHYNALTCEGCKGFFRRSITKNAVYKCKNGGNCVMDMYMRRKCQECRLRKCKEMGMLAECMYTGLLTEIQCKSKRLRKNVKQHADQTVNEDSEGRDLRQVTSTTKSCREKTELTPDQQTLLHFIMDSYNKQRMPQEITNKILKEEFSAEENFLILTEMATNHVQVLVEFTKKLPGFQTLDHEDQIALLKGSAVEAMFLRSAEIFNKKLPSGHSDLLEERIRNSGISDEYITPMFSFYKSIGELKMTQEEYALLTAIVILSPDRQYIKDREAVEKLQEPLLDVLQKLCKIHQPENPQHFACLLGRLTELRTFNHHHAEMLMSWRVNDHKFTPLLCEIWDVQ
How it was run: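 Binding of FXR to coactivator SRC-1 was read as fluorescence from a reconstituted split reporter in HEK293T cells, 8 h after chemical addition. Only increases in signal versus DMSO were fit.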

[7] = target: Bile acid receptor (Homo sapiens) (UniProt Q96RI1); experiment: OT_FXR_FXRSRC1_1440: Odyssey Thera (OT) 24-hour HEK293T Protein-Complementation Assay for Farnesoid X receptor/SRC-1 Co-activator (AID 2283384)
How it was run: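 Protein-fragment complementation: FXR and SRC-1 fused to reporter fragments that reassemble on interaction, read by fluorescence intensity. Human HEK293T cells measured 24 h post-dose; positive-direction fit versus DMSO.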

[8] = target: Retinoic acid receptor RXR-alpha (Homo sapiens) (UniProt P19793); experiment: OT_NURR1_NURR1RXRa_0480: Odyssey Thera (OT) 8-hour HEK293T Protein Complementation Assay for Nurr1/retinoid X receptor (RXR) (AID 2283385)
Sequence of Retinoic acid receptor RXR-alpha (Homo sapiens) (P19793 whole entry, looked up, the tested form may be a part): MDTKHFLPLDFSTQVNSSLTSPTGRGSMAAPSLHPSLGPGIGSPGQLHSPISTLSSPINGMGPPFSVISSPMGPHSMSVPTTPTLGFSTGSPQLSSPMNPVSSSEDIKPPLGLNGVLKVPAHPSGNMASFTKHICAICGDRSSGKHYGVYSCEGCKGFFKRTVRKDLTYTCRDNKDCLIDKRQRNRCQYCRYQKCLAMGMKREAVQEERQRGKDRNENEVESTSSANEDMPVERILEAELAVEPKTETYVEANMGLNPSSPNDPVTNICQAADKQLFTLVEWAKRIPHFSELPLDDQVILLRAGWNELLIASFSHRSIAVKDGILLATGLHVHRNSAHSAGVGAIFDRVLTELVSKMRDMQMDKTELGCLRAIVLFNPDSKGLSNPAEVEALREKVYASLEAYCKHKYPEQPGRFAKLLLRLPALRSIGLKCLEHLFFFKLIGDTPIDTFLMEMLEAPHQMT
How it was run: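 Interaction of Nurr1 with RXRα read as reconstituted reporter fluorescence in a HEK293T fragment-complementation system, 8 h post-treatment; increase over DMSO baseline analysed.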

[9] = target: Retinoic acid receptor RXR-alpha (Homo sapiens) (UniProt P19793); experiment: OT_NURR1_NURR1RXRa_1440: Odyssey Thera (OT) 24-hour HEK293T Protein Complementation Assay for Nurr1/retinoid X receptor (RXR) (AID 2283386)
How it was run: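 Gain in fluorescence, fitted relative to DMSO, reflects Nurr1–RXRα association in HEK293T cells after 24 h dosing. Bait and prey are each linked to a reporter-protein fragment that reassembles on interaction.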

[10] = target: mouse Estrogen Receptor alpha (Era), Esr1 (gene 13982) (UniProt P19785); experiment: NVS_NR_mERa: NovaScreen (NVS) Nuclear Receptor Binding Assay for mouse Estrogen Receptor alpha (Era) (AID 2283378);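 note: hit means loss of bound radioligand signal relative to DMSO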
Sequence of mouse Estrogen Receptor alpha (Era), Esr1 (gene 13982) (P19785 whole entry, looked up): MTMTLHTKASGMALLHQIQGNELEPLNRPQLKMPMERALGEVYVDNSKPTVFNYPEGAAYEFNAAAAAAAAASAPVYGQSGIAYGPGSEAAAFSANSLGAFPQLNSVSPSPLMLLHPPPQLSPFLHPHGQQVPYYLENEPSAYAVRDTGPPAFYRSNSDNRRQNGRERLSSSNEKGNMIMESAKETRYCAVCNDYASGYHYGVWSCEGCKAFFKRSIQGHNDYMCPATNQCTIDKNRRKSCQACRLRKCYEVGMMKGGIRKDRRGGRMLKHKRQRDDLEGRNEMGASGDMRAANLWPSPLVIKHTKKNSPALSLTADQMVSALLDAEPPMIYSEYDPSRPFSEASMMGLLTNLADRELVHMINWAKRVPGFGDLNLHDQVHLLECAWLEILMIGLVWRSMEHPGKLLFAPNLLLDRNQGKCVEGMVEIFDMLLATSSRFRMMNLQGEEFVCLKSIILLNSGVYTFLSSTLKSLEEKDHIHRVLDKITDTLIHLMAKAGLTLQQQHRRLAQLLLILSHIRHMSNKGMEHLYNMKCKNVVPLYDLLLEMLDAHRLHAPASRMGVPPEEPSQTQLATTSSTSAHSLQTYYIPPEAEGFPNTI
How it was run: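 Cell-free radioligand competitive displacement binding, read by filter-based scintillation counting 18 h after dosing. Primary screen run in duplicate at 25 uM, actives retested in concentration series; loss of signal versus DMSO.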

Measured: AC50

CN(C)c1ccc(C(=C2C=CC(=[N+](C)C)C=C2)c2ccc(N(C)C)cc2)cc1
inactive: [2] | [3] | [4] | [5]
active: [1] 4.79 µM

CCCCOC(=O)c1ccc(O)cc1
active: [1] 13.9 µM | [3] 4.49 µM and 5.81 µM and 6.38 µM | [6] 50 µM and 31 µM | [7] 14.6 µM and 16 µM
inactive: [2] | [8] | [9]

CCCCCCCCOC(=O)c1cc(O)c(O)c(O)c1
active: [1] 5.24 µM | [10] 11.3 µM | [3] 11.6 µM | [4] 50 µM | [5] 3.33 µM | [6] 63.6 µM | [9] 68.5 µM
inactive: [8] | [9]

Oc1ccc2ccccc2c1
inactive: [9]
active: [1] 7.32 µM | [2] 1.64 µM | [3] 45.7 µM

Clc1cc(Cl)c2c(c1)N=C1CCCCCN1C2
inactive: [4] | [5] | [7] | [8] | [9]
active: [1] 3.55 µM

C[C@]12CC[C@@H]3c4ccc(O)cc4CC[C@H]3[C@@H]1CC[C@H]2O
inactive: [8] | [9]

CCCCCCCCCC(=O)O
inactive: [2] | [8] | [9]

Cc1cccc2ccccc12
inactive: [4] | [5] | [6] | [8] | [9]

O=CCCCC=O
active: [6] 40.2 µM | [8] 50 µM
inactive: [4] | [5] | [7] | [9]

CC1(C)NC(=O)N(c2ccc([N+](=O)[O-])c(C(F)(F)F)c2)C1=O
inactive: [3] | [6] | [7] | [8] | [9]

Cc1ccc2oc(CN(Cc3ccccc3)C(=O)Nc3c(F)cc(F)cc3F)c(-c3ccc(Cl)cc3)c2c1
inactive: [3] | [4] | [5] | [6] | [7]

O=C1O[C@H]([C@@H](O)CO)C(O)=C1O
inactive: [3] | [9]

CCCCCCCC[Si](OCC)(OCC)OCC
inactive: [3] | [8] | [9]

Cc1ncc(CO)c(CO)c1O
inactive: [6] | [7] | [8] | [9]

O=C(O)Cc1cc(I)c(Oc2ccc(O)c(I)c2)c(I)c1
active: [7] 28.6 µM and 29 µM and 23.8 µM
inactive: [3] | [6]

CN1C(=O)CC[C@H]1c1cccnc1
inactive: [3] | [9]

CCO[Si](CCCNC(N)=O)(OCC)OCC
inactive: [3] | [4] | [5] | [7] | [8]

O=C=NCCCCCCN=C=O
inactive: [3] | [4] | [5] | [7] | [8] | [9]

Cc1oc2c(NC(=O)c3c(Cl)cccc3Cl)cccc2c1C(C)(C)O
active: [7] 13.5 µM | [8] 12.6 µM
inactive: [4] | [5] | [6]

CO[C@H]1/C=C/O[C@@]2(C)Oc3c(C)c(O)c4c(O)c(c(/C=N/N5CCN(C)CC5)c(O)c4c3C2=O)NC(=O)/C(C)=C\C=C\[C@H](C)[C@H](O)[C@@H](C)[C@@H](O)[C@@H](C)[C@H](OC(C)=O)[C@@H]1C
inactive: [3] | [8] | [9]

O=c1ccc2ccccc2o1
inactive: [3] | [4] | [5] | [6] | [8] | [9]

O=C1CCC(C2CCCCC2)CC1
inactive: [3] | [6] | [7] | [8] | [9]
active: [6] 33.1 µM and 50 µM | [7] 38.4 µM

O=c1[nH]sc2ccccc12
inactive: [3] | [5]
active: [4] 91.7 µM

CC(O)CC(C)(C)O (stereo unspecified)
inactive: [8]

Oc1ccccc1
inactive: [7] | [8] | [9]

CCN(Cc1cccc(S(=O)(=O)O)c1)c1ccc(C(=C2C=CC(=[N+](CC)Cc3cccc(S(=O)(=O)O)c3)C=C2)c2ccccc2S(=O)(=O)[O-])cc1
active: [9] 46.6 µM
inactive: [3] | [4] | [5] | [6] | [8] | [9]

Cc1cc2c(cc1C(F)(F)F)N(C(=O)Nc1ccc(Oc3cccnc3C)nc1)CC2
inactive: [3] | [4] | [5] | [9]
active: [6] 19.1 µM | [7] 4.55 µM | [8] 29.2 µM

COc1cccc([C@H](O)C2CCN(CCc3ccc(F)cc3)CC2)c1OC
not listed: [1] | [2] | [10]
inactive: all other assays above

CCCCCCCCOc1ccc(C(=O)c2ccccc2)c(O)c1
inactive: [4] | [5] | [6] | [7] | [8]

CCCCOC(=O)CC(CC(=O)OCCCC)(OC(C)=O)C(=O)OCCCC
active: [6] 9.51 µM
inactive: [3] | [7] | [8]

CC[C@@H]1C[C@H](N(Cc2cc(C(F)(F)F)cc(C(F)(F)F)c2)C(C)=O)c2cc(C(F)(F)F)ccc2N1C(=O)OC(C)C
inactive: [3] | [4] | [5] | [8] | [9]

c1ccc2n[nH]nc2c1
inactive: [3] | [8] | [9]

OC12N=C(c3ccccc3)SC1Cc1cc(Cl)ccc12 (stereo unspecified)
active: [6] 71.7 µM | [7] 31.4 µM | [9] 30 µM
inactive: [3] | [4] | [5] | [8]

CC[C@H](NC(=O)c1cc(F)ccc1NS(=O)(=O)c1cccc2cccnc12)c1ccccc1
active: [6] 31.9 µM
not listed: [1] | [2] | [10]
inactive: all other assays above

c1ccc2ccccc2c1
inactive: [4] | [5] | [7] | [9]

NC(=O)c1nc(-c2cccc(-c3cc(F)ccc3OCC(F)(F)C(F)(F)F)c2)n[nH]1
inactive: [3] | [4] | [5]

CC1=CC(=O)/C(=C(/C)O)C(=O)O1
not listed: [1] | [2] | [10]
inactive: all other assays above

CC(C)(O)c1ccc(CNC(=O)c2cccnc2Oc2ccc3nonc3c2)cc1
inactive: [3] | [4] | [5] | [8]

Cc1c2ccccc2c(C)c2c1ccc1ccccc12
inactive: [3] | [4] | [5] | [7] | [8]
active: [6] 14.3 µM

O=C(O)c1ccccc1-n1cc(C(=O)O)c(=O)c2cc(Nc3c(F)cc(F)cc3Cl)c(Cl)cc21
not listed: [1] | [2] | [10]
inactive: all other assays above

CCCCCCCCCCCCO
inactive: [3] | [4] | [5] | [6] | [7] | [8]

CC(C)(C)c1csc(-c2cc3cc(OCc4ccccc4CC(=O)O)ccc3o2)n1
active: [7] 69.8 µM | [8] 2.97 µM | [9] 29.1 µM
inactive: [3] | [4] | [5] | [6]

O=C(O)c1ccccc1C(=O)OCc1ccccc1
inactive: [4] | [5] | [7] | [8] | [9]

Reference: PubChem BioAssay (EPA / NIEHS)
